Assay outcomes from PubChem BioAssay.
Most compounds without a hit are left out; they make up all but 2.1% or so of the library.
IDE cell activ – human IDE activators in live cells, primary screen, fluorescence polarization, HEK cells, FAbeta-B substrate; activation, % at 5.96 µM; Insulin-degrading enzyme (Homo sapiens), P14735; AID 493087, 2011; actives 0.073% (n = 340,000); FAbeta-B cleavage; 0% vehicle, 100% cell-free pure enzyme wells;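 active = activation above the mean of all tested compounds plus 3 SD, set per screening campaign, cut at about 17% in these data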
Mot1-301 SUMO – yeast Mot1-301 growth rescue at high temperature, primary screen, SUMOylation pathway inhibitor project, S. cerevisiae, ATP luminescence, 38.5C. AID 2716, 2010. actives 1% (n = 320,000). S. cerevisiae Mot1-301 growth rescue; percent above DMSO median, 100 means doubled. growth rescue, % at 18.8 µM;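 active = every valid replicate shows activation above 250% relative to neutral control wells; inactive = the rest, any valid replicate at or below 250%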;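 also: OY570 slx delta 5 strain wells were the positive control but not used for scaling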
LANA-H2A inh – blockers of LANA interaction with H2A/H2B – biochemical, FP readout, HTS, primary screen; Protein LANA1 (Human herpesvirus 8 type P (isolate GK18)), Q9QR71; cell-free LANA-H2A/H2B peptide, fluorescence polarization; inhibition, % (concentration not given with the values); actives 0.6% (n = 320,000); in the data active = inhibition mostly above about 10%, no sharp cut-off; inactive = mostly below about 6.7%
HDAC3 inh – HDAC3 deacetylase inhibitors, primary screen, biochemical, fluorescence, cell-free homogeneous; Histone deacetylase 3 (Homo sapiens), O15379; recombinant HDAC3, fluorogenic peptide/trypsin coupled; inhibition, % at 8.3 µM; actives 0.15% (n = 320,000); in the data active = inhibition above about 26%, passing the limit was not always enough
Target sequence (O15379 whole entry, looked up): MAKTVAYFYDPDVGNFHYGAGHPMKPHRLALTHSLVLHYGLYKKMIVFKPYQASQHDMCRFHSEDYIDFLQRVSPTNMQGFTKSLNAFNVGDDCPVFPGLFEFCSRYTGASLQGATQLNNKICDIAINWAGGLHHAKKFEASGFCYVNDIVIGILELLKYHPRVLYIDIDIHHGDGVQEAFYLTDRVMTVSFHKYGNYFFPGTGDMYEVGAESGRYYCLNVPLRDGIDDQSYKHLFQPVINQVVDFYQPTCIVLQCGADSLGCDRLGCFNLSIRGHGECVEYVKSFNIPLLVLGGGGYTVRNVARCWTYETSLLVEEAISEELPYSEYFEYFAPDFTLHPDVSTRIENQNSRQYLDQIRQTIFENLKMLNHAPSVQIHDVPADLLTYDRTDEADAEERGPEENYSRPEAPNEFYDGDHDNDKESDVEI
IDE inh – human IDE inhibitors in live cells, primary screen, fluorescence polarization, HEK cells, FAbetaB substrate. Insulin-degrading enzyme (Homo sapiens), P14735. FAbetaB cleavage. inhibition, % at 5.59 µM. actives 0.41% (n = 320,000). AID 434962, 2010;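 active = percent inhibition above the average of all tested compounds plus 3 SD, set per screening campaign, cut at about 16% in these data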;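 also: IDE supplied by intact live HEK cells; FP after avidin binding of uncleaved biotin substrate so inhibition keeps polarization high; 0% = DMSO wells and 100% = 60 µM reference IDE inhibitor Ii1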
Mot1 SUMO dose – growth restoration of Mot1-301 yeast on galactose, dose response, SUMO pathway inhibitor project, whole organism, S. cerevisiae, ATP luminescence, cherry-picked samples; shares compounds with Mot1-301 SUMO; S. cerevisiae Mot1-301 galactose growth, 24 h; -100 = growth of slx-deleted rescue strain; growth activity, percent, % at 42 µM; 2,300 tested, under 10 active; AID 493004, 2010;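 active = Signal drops as the depositor expects, and the fitted half-maximal dose is no more than ten times the top valid tested dose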;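 also: more negative values mean stronger growth rescue toward the control strain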
Starred values were filed as active, the others as inactive; ? = inconclusive; nt = no result shown; + = active, no number; [ ] = another dose, or the depositor's remark.

SMILES	IDE cell activ	Mot1-301 SUMO	LANA-H2A inh	HDAC3 inh	IDE inh	Mot1 SUMO dose
COc1ccc(NC(=O)c2ccc(-n3cncn3)c([N+](=O)[O-])c2)cc1	2	901*	-4	1	2	-1[21 µM]
COc1cccc(CNC(=O)C(CC(C)C)NC(=O)c2ccccc2C)c1 (stereo not given)	8	-9	11	-3	7	nt
COc1cccc(NC(=O)CN(C)C(=O)c2ccc(OCc3ccccc3)c(OC)c2)c1	-1	-9	1	-4	-2	nt
COCCC(=O)N1CCC(Oc2ccc(C(=O)NCCCC3CCCC3)cc2)CC1	-2	20	-2	0	9	nt
COc1ccc(C(=O)Nc2ccccc2C(=O)NCCN2CCOCC2)cc1OC	4	424*	-2	-6	0	0
CCn1c(-c2ccccc2)c(C(=O)CC#N)c2ccccc21	2	373*	2	6	1	0
Nc1cc(=O)[nH]c(SCC(=O)Nc2ccc(N3CCOCC3)cc2)n1	5	29	-2	-5	-2	nt
COc1ccc(OC)c(Nc2ncnc3sccc23)c1	-1	-14	-4	nt	6	nt
CCC(c1nc2ccccc2c(=O)n1-c1nc2ccccc2s1)N1C(=O)c2ccccc2C1=O (stereo not given)	2	359*	-5	10	1	0
CCOC(=O)c1sc(NC(=O)CSc2n[nH]c(-c3ccc(Cl)cc3Cl)n2)c(C#N)c1C	1	459*	6	-2	-1	0
CN(CC(=O)NCc1cccs1)S(=O)(=O)c1cccc2nsnc12	0	436*	4	-4	-5	0
O=C1NC(c2ccccc2)C(C(=O)c2cccs2)C(O)(C(F)(F)F)N1 (stereo not given)	-6	374*	6	0	5	0
O=C(CCCCCn1c(=O)[nH]c2ccsc2c1=O)NCc1ccc(F)cc1	-1	883*	3	4	-1	0
O=C(/C=C/c1ccccc1)Nc1cccc(C(=O)N2CCCC2)c1	-1	nt	nt	nt	nt	nt
Cc1cnc(NC(=O)CSc2nc3ccccc3s2)s1	-8	395*	5	0	0	-1
CC1=C(C#N)S(=O)(=O)C(C#N)C(c2ccccc2)C1 (stereo not given)	nt	502*	0	-4	1	-1
CCn1cnnc1SCC(=O)Nc1ccccc1C(=O)NC1CC1	-5	-9	1	-10	1	nt
CCNC(=S)NNC(=O)c1ccc(=O)n(Cc2ccccc2)c1	1	834*	-10	7	0	0
CCn1nccc1C(=O)Nc1nccs1	1	706*	4	-1	-1	0
CN1CCN(CC(C)(C)NS(=O)(=O)c2ccc(Cl)cc2)CC1	-3	2	11	?	0	nt
O=S(=O)(c1ccc(Oc2ccc(F)c(Cl)c2)nc1)N1CCOCC1	3	7	2	8	-1	nt
Cc1cccc(S(=O)(=O)Nc2cc(Cl)ccc2N2CCOCC2)c1	2	107	4	15	3	nt
CCN(CC)CCCNC(=O)C1CCC(CNS(=O)(=O)c2c(C)cc(C)cc2C)CC1 (stereo not given)	2	19	7	2	5	nt
CC(CNC(=O)CCc1ccccc1)NC(=O)CCc1ccccc1 (stereo not given)	nt	-20	0	-5	3	nt
Cc1cc(NC(=O)CSc2n[nH]c(-c3ccc(Cl)cc3Cl)n2)no1	1	-15	0	8	9	nt
SMILES	IDE cell activ	Mot1-301 SUMO	LANA-H2A inh	HDAC3 inh	IDE inh	Mot1 SUMO dose
COC(=O)C(CCSC)NS(=O)(=O)c1ccc(Cl)cc1 (stereo not given)	-2	-6	-2	-2	0	nt
Cn1c(=O)[nH]c(=O)c2c1nc(NCCN)n2CCOc1ccccc1	7	461*	-1	2	1	-1
Cc1ccc(-n2nc3c(=O)n(CCCC(=O)NCc4cccc(F)c4)nc(C)c3c2C)cc1	-1	597*	2	-1	4	0
COc1cccc(/C=N/NC(=O)CNC(=O)c2ccco2)c1O	2	400*	-1	-5	-1	-1
CCc1nc(CNC(=O)C2CCC(=O)N(CCc3cccc(F)c3)C2)no1 (stereo not given)	0	56	-6	1	-4	nt
CC(OC(=O)c1cc(S(=O)(=O)N2CCOCC2)ccc1F)C(=O)NCc1ccc2c(c1)OCO2 (stereo not given)	3	374*	-2	-5	-9	0
CCN(CC)c1ccc(C=C2C(=O)OC(c3ccccc3)OC2=O)cc1 (stereo not given)	5	+	5	-2	1	0
NC(=S)N/N=C/c1cccc(O)c1O	4	630*	0	1	-1	0
O=C(Nc1ccc2[nH]c(=O)[nH]c2c1)c1c(F)c(F)c(F)c(F)c1F	2	613*	5	2	4	0
O=C(NC1CCCC1)C(c1ccncc1)N(C(=O)Cc1cccs1)c1cccc(F)c1 (stereo not given)	3	-5	-2	-3	0	nt
CC1CCCN(C(=O)CN(C)S(=O)(=O)c2cccc3nsnc23)C1 (stereo not given)	-3	-5	-4	-1	-4	nt
COCCNC(=O)CSc1ccccc1C(=O)NC1CCSc2ccccc21 (stereo not given)	0	-14	1	5	-1	nt
Cc1ccc(C)c(OCCCC(=O)O)c1	2	83	7	nt	5	nt
O=c1oc2ccccc2cc1-c1nc2c(s1)CCc1ccccc1-2	5	7	3	4	1	nt
COc1ccccc1OCCCCn1c(C(C)O)nc2ccccc21 (stereo not given)	7	1	4	?	0	nt
O=C1Cn2c(nc3ccccc32)N1c1ccccc1F	2	3	7	7	1	nt
CCOC(=O)c1[nH]c2ccc(F)cc2c1NC(=O)CCN1CCOCC1	3	383*	1	-10	0	0
O=C(CSc1nccc(=O)[nH]1)N1N=C2/C(=C/c3ccco3)CCCC2C1c1ccco1 (stereo not given)	6	-16	7	0	10	nt
O=C(Nc1ccc([N+](=O)[O-])cn1)c1ccc2c(c1)OCO2	3	605*	0	0	1	2
c1ccc(C(c2ccccc2)N2CCN(C(c3ccccn3)c3nnnn3C3CCCC3)CC2)cc1 (stereo not given)	4	+	-3	4	-2	0
